# Reference: PubChem BioAssay
# Biological target: Calmodulin-1 (Homo sapiens) (UniProt P0DP23)
# Test: small molecules binding Ca-loaded calmodulin-1 – biochemical, small-molecule microarray, Cy5-labelled CALM1, plus calcium, artefact control for SMM control-protein annotation, profiling panel (AID 1112);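 also: score merges spot fluorescence with signal to noise from triplicate slides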
# Conditions: Cy5-CALM1 binding fluorescence, higher = more signal
row,Compound,composite z-score
1,CCCN1C(=O)[C@@]2(CCC(=O)OC(C)(C)C)N=C(c3ccc(OCCCO)cc3)O[C@H]2c2ccccc21,-0.38
2,O=C(O)[C@H]1C[C@H]2C(=O)NCC(=O)N2[C@H]1c1ccc(O)cc1,-0.0282
3,CC(C)c1ccc(NN2C(C(O)c3ccc(N(C)C)cc3)C=CC3C(=O)N(c4ccccc4)C(=O)C32)cc1 (configuration not stated),0.176
4,CCC[C@@H]1C=C(C(=O)O)[C@H](c2ccc(C)cc2)N1S(=O)(=O)c1ccc(C)cc1,0.0233
5,CC(C)c1ccc(NN2C(C(O)c3c(F)cccc3Cl)C=CC3C(=O)N(c4ccccc4)C(=O)C32)cc1 (configuration not stated),0.98
6,CC(C)=CCCC(C)=CC(O)C1C=CC2C(=O)N(c3ccccc3)C(=O)C2N1Nc1ccccc1 (configuration not stated),1.18
7,COCC1=C2[C@@H](CCc3ccccc3)OB(O)C[C@@H]2[C@@H]2C(=O)N(Cc3ccccc3)C(=O)[C@@H]2C1,-0.112
8,COC(=O)[C@@]1(Cc2ccc(OC)cc2)[C@H]2c3cc(C(=O)N4CCCC4)n(CCc4c[nH]c5cc(F)ccc45)c3C[C@H]2CN1C(=O)c1ccccc1,1.07
9,CC(C)N1CC=CC23O[C@@H]4C=CCOC(=O)[C@@H]4[C@H]2C(=O)N(CCO)[C@@H]3C1=O (some centres not stated),0.641
10,COC(=O)C(CC#Cc1ccc2c(c1)[C@]1(C(=O)N2)[C@H](c2ccc(OCCO)cc2)N2[C@H](c3ccccc3)[C@H](c3ccccc3)OC(=O)[C@H]2[C@@H]1C(=O)NC[C@H](O)c1ccccc1)C(=O)OC,0.524
11,CC(C)NC(=O)[C@@]1(Cc2ccccc2I)c2ccccc2C(=O)N(Cc2ccccc2)[C@H]1c1ccc(CO)cc1,-0.726
12,CCOC(=O)C[C@H]1[C@H](OC(=O)Cc2ccc3c(c2)OCO3)[C@@H](NC(=O)c2ccc(-c3ccccc3)cc2)c2cc(OCCCO)ccc2N1C(=O)c1ccccc1,-0.0305
13,CC(c1ccccc1)C(O)C1C=CC2C(=O)NC(=O)C2N1Nc1ccccn1 (configuration not stated),-0.487
14,COc1ccc(C#Cc2ccc3c(c2)[C@]2(C(=O)N3)[C@H](c3ccc(O)cc3)N3[C@H](c4ccccc4)[C@H](c4ccccc4)OC(=O)[C@H]3[C@@H]2C(=O)NC[C@H](O)c2ccccc2)cc1,0.689
15,O=C1O[C@H](c2ccccc2)[C@H](c2ccccc2)N2[C@H]1[C@@H](C(=O)O)[C@]1(C(=O)Nc3ccc(C#CC4(O)CCCCCC4)cc31)[C@H]2c1ccc(OCCO)cc1,0.475
16,NCCCCCCNC(=O)[C@H]1C[C@H]2C(=O)NCC(=O)N2[C@H]1c1cccc(OCCO)c1,-0.369
17,C=CCOC(=O)[C@H]1[C@@H]2C(=O)O[C@@H](c3ccccc3)[C@@H](c3ccccc3)N2[C@@H](c2ccc(OCCOC(=O)[C@@H]3C[C@@H]4C(=O)NCC(=O)N4[C@@H]3c3ccc(O)cc3)cc2)[C@]12C(=O)Nc1ccccc12,0.0637
18,[N-]=[N+]=Nc1ccccc1C[C@]1(C(=O)NCCN2CCOCC2)N=C(c2ccc(OCCCO)cc2)O[C@H]1c1ccccc1,0.129
19,CC(C)N1C(=O)C[C@@](C(=O)NCc2ccccc2)(c2ccc([N+](=O)[O-])cc2)[C@H]1c1ccc(CO)cc1,-0.602
20,O=C1OCCC/C=C\[C@H]2OC34C=CCN(Cn5nnc6ccccc65)C(=O)[C@H]3N(CCCCCO)C(=O)[C@@H]4C12 (some centres not stated),-0.388
21,NCCCCCNC(=O)[C@H]1C[C@H]2C(=O)NCC(=O)N2[C@H]1c1cccc(OCCO)c1,0.8
22,CN1C=C(C(=O)OCCS(C)(=O)=O)C(C(=O)OCCS(C)(=O)=O)=CC(CCCO)=CC1C1CC1 (configuration not stated),-0.0416
23,COCCOC(=O)N1C(=O)[C@@]2(c3cc(C#CC4=CCCCC4)ccc31)[C@H](C(=O)NC[C@H](O)c1ccccc1)[C@H]1C(=O)O[C@H](c3ccccc3)[C@H](c3ccccc3)N1[C@@H]2c1ccc(O)cc1,0.274
24,CCCCCCCCCCC(O)C1C=CC2C(=O)N(Cc3ccccc3)C(=O)C2N1n1cnnc1 (configuration not stated),0.727
25,Cc1ccccc1C(O)C1C=CC2C(=O)N(C)C(=O)C2N1N1CCCCC1 (configuration not stated),0.413
26,CC(=O)NCCCC[C@@H]1NC(=O)[C@@H]2C[C@H](C(=O)NCCCCCCNC(=O)CS)[C@H](c3ccc(O)cc3)N2C1=O,0.31
27,C=CCOC(=O)[C@H]1[C@@H]2C(=O)O[C@@H](c3ccccc3)[C@@H](c3ccccc3)N2[C@@H](c2ccc(OCCOC(=O)[C@@H]3C[C@@H]4C(=O)N5CCC[C@H]5C(=O)N4[C@@H]3c3ccc(O)cc3)cc2)[C@]12C(=O)Nc1ccccc12,0.0257
